One assay concerns Staphylococcus aureus. As to conditions: Concentration 20 uM; ASSAY_TEST Inhibition of Bacterial Growth; detection method Absorption (OD600); MEDIA CAMHB; plate type 384well; NBS; CORNING #3640; time 18 hr.
For the next assay, the system named is Escherichia coli. As to conditions: Concentration 20 uM; ASSAY_TEST Inhibition of Bacterial Growth; detection method Absorption (OD600); MEDIA CAMHB; plate type 384well; NBS; CORNING #3640; time 18 hr.

Molecules are shown by their SMILES. Results with a measured potency or affinity are listed apart.

Usually Inhibition stands for the drop in the measured response relative to a control, in per cent. As for `Cl.O[C@@H]1CCCC[C@H]1N1CCC(c2ccccc2)CC1`, the figures for the Inhibition in the assay with Staphylococcus aureus and in the assay on Escherichia coli were 14.8% and 1.48%, respectively.
For `CCCC(C)(COC(N)=O)COC(=O)NC(C)C` (stereo unspecified) [CARISOPRODOL], in that order: -20.34% and 4.18%.
The matching figures for `CS(=O)(=O)Nc1ccc(Cc2noc(-c3ccc4[nH]cc(CCN)c4c3)n2)cc1.O.O`: 12.02% and 7.87%.
The matching figures for `COc1cc(CNC(=O)CCCC/C=C\C(C)C)ccc1O` [ZUCAPSAICIN]: 14.17% and 0%.
On to `CCOC(=O)c1ncn2c1CN(C)C(=O)c1cc(F)ccc1-2` [FLUMAZENIL], for which the Inhibition in the assay with Staphylococcus aureus is listed as -0.36%; with Escherichia coli, -2.76%.
The matching figures for `CC(C)C(=O)Nc1ccc([N+](=O)[O-])c(C(F)(F)F)c1` [FLUTAMIDE]: 10.52% and 4.1%.
The matching figures for `Cl.O.Oc1ccc2c3c1O[C@H]1c4[nH]c5ccccc5c4C[C@@]4(O)C(C2)N(CC2CC2)CC[C@]314`: -20.11% and 6.59%.
For `CN1CC[C@@]23CCCC[C@@H]2[C@@H]1Cc1ccc(O)cc13.O=C(O)C(O)C(O)C(=O)O`, in that order: 4.84% and 6.67%.
Regarding `Cl.O=C1CC[C@@]2(O)[C@H]3Cc4ccc(O)c5c4[C@@]2(CCN3CC2CC2)[C@H]1O5` [NALTREXONE HYDROCHLORIDE], the results for the Inhibition with Staphylococcus aureus and in the assay with Escherichia coli were 14.26% and 5.04%, respectively.
Consider `CCC1(c2ccc(N)cc2)CCC(=O)NC1=O` (stereo unspecified) [AMINOGLUTETHIMIDE], for which the Inhibition in the assay on Staphylococcus aureus was -4.21%; with Escherichia coli, 2.02%.
The matching figures for `CC(=O)OCC[N+](C)(C)C.[Cl-]` [ACETYLCHOLINE CHLORIDE]: 11.31% and 4.11%.
The matching figures for `CCOC(=O)C1(c2ccccc2)CCN(CCC(C#N)(c2ccccc2)c2ccccc2)CC1.Cl` [DIPHENOXYLATE HYDROCHLORIDE]: 14.18% and -7.43%.
For `CCN(CC)CCOC(=O)C(O)(c1ccccc1)c1ccccc1.Cl`, in that order: 13% and -0.91%.
As for `Cl.O=C1c2cccc3c2[C@H](CCC3)CN1[C@@H]1CN2CCC1CC2` [PALONOSETRON HYDROCHLORIDE], the Inhibition in the assay on Staphylococcus aureus amounted to 8.38%; in the assay with Escherichia coli it was 4.34%.
The matching figures for `CN1CCN(C2=Nc3cc(Cl)ccc3Nc3ccccc32)CC1` [CLOZAPINE]: -2.25% and -7.08%.
The matching figures for `CC(=O)CC(c1ccccc1)c1c([O-])c2ccccc2oc1=O.[Na+]` (stereo unspecified) [WARFARIN SODIUM]: 12.98% and -2.34%.
The matching figures for `CC[C@]1(O)CC[C@H]2[C@@H]3CCC4=CCCC[C@@H]4[C@H]3CC[C@@]21C` [ETHYLESTRENOL]: -6.51% and 3.02%.
`O=C1CN=C(c2ccccc2)c2cc([N+](=O)[O-])ccc2N1` [NITRAZEPAM]: the Inhibition came to 7.65% in the assay with Staphylococcus aureus and 5.89% in the assay on Escherichia coli.
For `O.O=P1(N(CCCl)CCCl)NCCCO1` (stereo unspecified) [CYCLOPHOSPHAMIDE], in that order: 2.64% and 1.99%.
For `CCOC(=O)C1=C(COCCN)NC(C)=C(C(=O)OC)C1c1ccccc1Cl` (stereo unspecified) [AMLODIPINE], in that order: -19.31% and 5.81%.
The matching figures for `C[N+]1(C)CCN(c2ccccc2)CC1.[I-]` [DIMETHYLPHENYLPIPERAZINIUM IODIDE]: 11.69% and 3.59%.
For `CCCCCNC(=N)N/N=C/c1c[nH]c2ccc(OC)cc12.O=C(O)/C=C\C(=O)O` [TEGASEROD MALEATE], the values for the Inhibition in the assay with Staphylococcus aureus and in the assay on Escherichia coli were 22.85% and -0.84%, respectively.
The matching figures for `O=C1Nc2ccc(Cl)cc2C(c2ccccc2Cl)=NC1O` (stereo unspecified) [LORAZEPAM]: -3.94% and 2.56%.

(Values after ChEMBL document CHEMBL4513141, “CO-ADD screening of NIH (USA) - Clinical Collection” (2021).)
